Measurements from PubChem BioAssay (NCATS).
Active and inactive are the calls of the source. The call rests on the fitted dose curve; in most records, active means well fitted curve in the direction sought with a large enough effect; inconclusive means small, poorly fitted or top-dose-only effect, or another doubt; inactive means no such curve, though single readings can be large; an effect the other way counts as inactive or inconclusive.

Tests used:
[1] = molecular target: Alpha-galactosidase A (Homo sapiens) (UniProt P06280); assay: Counterscreen for Glucocerebrosidase Inhibitors: qHTS Assay for Human alpha-Galactosidase at pH 4.5 (AID 992)
Method in brief: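 Enzyme at 2 nM final was combined with compound (0.7 nM to 77 uM) and 80 uM 4-methylumbelliferyl alpha-D-galactopyranoside in 50 mM citric acid, 0.005% Tween-20, pH 4.5. After 20 min at room temperature, fluorescence was read (Ex 365/Em 440 nm); AC50 came from Hill fits.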

[2] = molecular target: alpha-glucosidase (Oryza sativa, rice) (UniProt Q653V4); assay: Counterscreen for Glucocerebrosidase Inhibitors: qHTS Assay for Rice alpha-Glucosidase at pH 5.0 (AID 997)
Method in brief: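 Rice alpha-glucosidase (4 nM final) with 400 uM 4-methylumbelliferyl-alpha-D-glucopyranoside in citrate buffer pH 5.0, 20 min at room temperature, stopped at pH 10; fluorescence 365/440 nm, compounds 0.7 nM–77 uM, AC50 from Hill fits.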

Alpha-galactosidase A (Homo sapiens), sequence (P06280 whole entry, looked up): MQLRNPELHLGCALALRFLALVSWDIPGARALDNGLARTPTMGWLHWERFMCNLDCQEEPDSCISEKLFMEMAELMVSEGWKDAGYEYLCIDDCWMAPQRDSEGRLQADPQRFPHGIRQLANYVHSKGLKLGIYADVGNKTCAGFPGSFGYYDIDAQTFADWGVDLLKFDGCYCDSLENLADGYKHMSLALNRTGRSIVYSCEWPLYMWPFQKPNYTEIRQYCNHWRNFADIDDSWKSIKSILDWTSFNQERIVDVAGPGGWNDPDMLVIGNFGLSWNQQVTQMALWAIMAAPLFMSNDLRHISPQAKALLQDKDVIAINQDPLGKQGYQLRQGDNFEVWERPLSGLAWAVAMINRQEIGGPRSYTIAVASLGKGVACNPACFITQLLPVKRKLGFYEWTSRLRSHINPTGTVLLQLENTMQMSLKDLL

Compound: OCc1ccc(-c2nn(Cc3ccccc3)c3ccccc23)o1
- outcome [1]: inactive
- outcome [2]: inactive
